Test results published in PubChem BioAssay (NCATS).
Results filed as inconclusive are left out. Activity calls are given as the source filed them. The call rests on the fitted dose curve; in most records, active means well fitted cell-killing curve with a large enough effect; inconclusive means small, poorly fitted or top-dose-only effect, or effect the other way; inactive means flat fitted curve, though single readings scatter.

What was measured:
Test in all cases: Primary qHTS to identify gynecologic anti-cancer compounds using libraries of approved drugs and bioactive compounds (AID 1345084); further: nearly all actives have a fitted effect of over 55% in size
C33A = conditions: Gynecologic cancer cell panel viability, ATPlite luminescence, 48 h; series mostly up to 57.5 µM
How it was run: (§1)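 In this quantitative HTS, cell killing is estimated from loss of ATP-dependent luciferase light. Cells see five compound concentrations over a 48 h exposure.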

CAOV3 = conditions: Gynecologic cancer cell panel viability, ATPlite luminescence, 48 h; series mostly up to 57.5 µM
How it was run: as §1

CASKI = conditions: Gynecologic cancer cell panel viability, ATPlite luminescence, 48 h; series mostly up to 57.5 µM
How it was run: as §1

Es-2 = conditions: Gynecologic cancer cell panel viability, ATPlite luminescence, 48 h; series mostly up to 57.5 µM
How it was run: as §1

HeLa = conditions: Gynecologic cancer cell panel viability, ATPlite luminescence, 48 h; series mostly up to 57.5 µM
How it was run: as §1

Hek293T = conditions: Gynecologic cancer cell panel viability, ATPlite luminescence, 48 h, control line for the selectivity index; series mostly up to 57.5 µM
How it was run: as §1

JEG-3 = conditions: Gynecologic cancer cell panel viability, ATPlite luminescence, 48 h; series mostly up to 57.5 µM
How it was run: as §1

OV90 = conditions: Gynecologic cancer cell panel viability, ATPlite luminescence, 48 h; series mostly up to 57.5 µM
How it was run: as §1

PA-1 = conditions: Gynecologic cancer cell panel viability, ATPlite luminescence, 48 h; series mostly up to 57.5 µM
How it was run: as §1

SKOV3 = conditions: Gynecologic cancer cell panel viability, ATPlite luminescence, 48 h; series mostly up to 57.5 µM
How it was run: as §1

Tov-21-G = conditions: Gynecologic cancer cell panel viability, ATPlite luminescence, 48 h; series mostly up to 57.5 µM
How it was run: as §1

Tov112D = conditions: Gynecologic cancer cell panel viability, ATPlite luminescence, 48 h; series mostly up to 57.5 µM
How it was run: as §1

Measured: Potency

COc1cc(C(=O)O)ccc1NC(=O)C1NC(CC(C)(C)C)C(C#N)(c2ccc(Cl)cc2F)C1c1cccc(Cl)c1F (stereo not drawn)
inactive: all assays above

COc1cc2c(cc1O)C1(Cc3ccc4c(c3C1O)OCO4)[N+](C)([O-])CC2 (stereo not drawn)
inactive: all assays above

Cc1cc2sc(NC(=O)Cc3ccccc3)nc2cc1Cl
inactive: all assays above

C[C@@H](NC(=O)C(=O)c1c[nH]c2ccc([N+](=O)[O-])cc12)c1ccccc1
inactive: all assays above

CNC(=O)COC(=O)N1CCC(CCc2ccc(Cl)cc2)CC1
inactive: all assays above

C/C=C(/C=C(C)/C=C/C=C/C=C(\C)C(=O)C12OC1C(O)(CCO)NC2=O)C(=O)OC (stereo not drawn)
inactive: all assays above

Cc1cnn(-c2ccccc2)c1NC(=O)COCc1ccccc1
inactive: all assays above

Cc1ccc(C)c(NC(=O)[C@@H]2CCCN2S(=O)(=O)c2cccc3cccnc23)c1
inactive: all assays above

C=C1CC[C@@H]2[C@](C)(CO)[C@H](O)CC[C@@]2(C)[C@@H]1/C=C/C1=CCOC1=O
inactive: all assays above

COC1C=C(C)C(O)(CO)C2(C)CCCC(C)(C)C12 (stereo not drawn)
inactive: all assays above

CCOc1ccc(CCNC(=O)c2cc3sc(Cl)cc3n2C)cc1OCC
inactive: all assays above

O=C(NC[C@H]1CN(c2ccc(N3CCOCC3=O)cc2)C(=O)O1)c1ccc(Cl)s1
inactive: all assays above

CC1(C)OC[C@H](NC(=O)Nc2ccc(Br)cc2Br)[C@H](c2ccccc2)O1
inactive: all assays above

COc1ccccc1OCCN1CC(COc2cccc3[nH]c4ccccc4c23)OCC1=O (stereo not drawn)
inactive: all assays above

C/C=C(\C)C(=O)O[C@H]1C[C@](C)(O)[C@H]2CC=C(C)[C@H]2[C@@H]2OC(=O)[C@H](C)[C@H]21
inactive: all assays above

C=C1C(=O)OC2C=C(C)CC/C=C(\CO)CC(O)C12 (stereo not drawn)
inactive: all assays above

CC1(CO)CC2C(O)C3=C(CC(C)(O)C2C1)C(=O)OC3 (stereo not drawn)
inactive: all assays above

CC(C)/C=C1\NC(=O)C(C(C)C)n2c1nc1ccccc1c2=O (stereo not drawn)
inactive: all assays above

O=C(N[C@H](Cc1cscn1)C(=O)N[C@@H](CC1CCCCC1)[C@@H](O)[C@@H](O)C1CC1)c1nc2ccccc2[nH]1
inactive: all assays above

C=CCC1=C[C@]2(OC)[C@H](C)[C@@H](c3ccc4c(c3)OCO4)O[C@]2(OC)CC1=O
inactive: all assays above

O[C@@](Cc1ncc(CC2(C(F)(F)F)CC2)[nH]1)(c1ccc(-n2cccn2)cc1)C(F)(F)F
inactive: all assays above

C=C(C(=O)OC[C@H]1O[C@@H](OC(=O)/C=C/c2ccccc2)[C@H](O)[C@@H](O)[C@@H]1O)C(O)CO (stereo partly drawn)
inactive: all assays above

C/C=C(\C)C(=O)OC1C=C(C)CC(OC(=O)c2ccc(O)cc2)C2C1(C)CCC2(O)C(C)C (stereo not drawn)
inactive: all assays above

CC1(C)CCCC2(C)C1C(OC(=O)/C=C/C=C/C=O)C=C1COC(=O)C12O (stereo not drawn)
inactive: all assays above

CN(C)C(=O)Nc1cc(-c2ccccc2)ccc1N(C)C
inactive: all assays above

COC1C(OC(=O)/C=C/C=C/C=C/C=C/C(=O)O)CCC2(CO2)C1C1(C)OC1CC=C(C)C (stereo not drawn)
inactive: all assays above

Cc1[nH]c2ccccc2c1CCNC(=O)c1cccs1
inactive: all assays above

CC(=O)O[C@@H]1CC2C(/C=C(\C)C(=O)[C@@]3(O)C[C@@H](C)[C@H](OC(=O)c4ccccc4)C3/C=C/1C)C2(C)C (stereo partly drawn)
inactive: all assays above

COc1ccc(C#Cc2ccc(C(=O)N3CCC[C@@H](CO)C3)cc2)cc1
inactive: all assays above

O=C(Nc1cc(C(F)(F)F)cc(C(F)(F)F)c1)c1cnc(Cl)nc1C(F)(F)F
inactive: all assays above

CCC/C=C/c1cc2c(C=O)c(O)c(CC=C(C)C)cc2o1
inactive: all assays above

CCC(C)CNCC(=O)N1CCC2SC=CC2C1COc1cccc(C)c1 (stereo not drawn)
inactive: all assays above

COc1cc(C(=O)NCC2(N(C)C)CCCC2)cc(OC)c1OCc1ccccc1
inactive: all assays above

CNCCCC1(c2ccccc2)OC(C)(C)c2ccccc21 (stereo not drawn)
inactive: all assays above
